# ± gives the standard deviation of the averaged measurements. The full data set covers some 6,500 targets. This sample favours those with the largest changes.
# Compound: Nc1ncnc2c1ncn2[C@@H]1O[C@H](COP(=O)(O)OP(=O)(O)OP(=O)(O)O)[C@@H](O)[C@H]1O [adenosine triphosphate]
# Assay: NP40-soluble protein abundance relative to vehicle (solubility fold change) (ratio); higher = more soluble protein in presence of ATP
# Method in brief: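 Values are fold changes against the detergent-processed vehicle, based on vsn-normalised intensities. Jurkat crude lysate was treated at eight concentrations from 0.1 to 10 mM (10 min at room temperature, then 3 min at 37 °C), solubilised with 0.8% NP40 and benzonase, ultracentrifuged and analysed by TMT-labelled LC-MS/MS over three independent experiments.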
# Chain of UniProt Q6ZRP7 (Q6ZRP7 whole entry, one chain of several): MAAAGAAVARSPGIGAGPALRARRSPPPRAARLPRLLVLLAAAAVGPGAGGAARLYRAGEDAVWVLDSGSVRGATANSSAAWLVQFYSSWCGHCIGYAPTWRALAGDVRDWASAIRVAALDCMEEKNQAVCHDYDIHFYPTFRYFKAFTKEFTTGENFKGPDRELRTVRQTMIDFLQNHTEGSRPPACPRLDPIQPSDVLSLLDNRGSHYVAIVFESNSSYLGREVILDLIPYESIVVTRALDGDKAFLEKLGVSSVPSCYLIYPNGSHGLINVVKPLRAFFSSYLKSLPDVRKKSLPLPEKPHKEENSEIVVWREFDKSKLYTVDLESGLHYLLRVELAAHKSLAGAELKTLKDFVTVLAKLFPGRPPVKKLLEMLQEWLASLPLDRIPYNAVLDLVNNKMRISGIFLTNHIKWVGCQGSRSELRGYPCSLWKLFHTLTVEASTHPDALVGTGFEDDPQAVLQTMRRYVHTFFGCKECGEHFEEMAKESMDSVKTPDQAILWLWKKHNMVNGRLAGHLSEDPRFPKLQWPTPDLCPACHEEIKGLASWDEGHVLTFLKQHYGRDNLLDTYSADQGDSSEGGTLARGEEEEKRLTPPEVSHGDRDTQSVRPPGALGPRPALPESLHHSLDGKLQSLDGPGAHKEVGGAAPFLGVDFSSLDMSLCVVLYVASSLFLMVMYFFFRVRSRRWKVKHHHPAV
# Chain of UniProt Q9BZG8 (Q9BZG8 whole entry, one chain of several): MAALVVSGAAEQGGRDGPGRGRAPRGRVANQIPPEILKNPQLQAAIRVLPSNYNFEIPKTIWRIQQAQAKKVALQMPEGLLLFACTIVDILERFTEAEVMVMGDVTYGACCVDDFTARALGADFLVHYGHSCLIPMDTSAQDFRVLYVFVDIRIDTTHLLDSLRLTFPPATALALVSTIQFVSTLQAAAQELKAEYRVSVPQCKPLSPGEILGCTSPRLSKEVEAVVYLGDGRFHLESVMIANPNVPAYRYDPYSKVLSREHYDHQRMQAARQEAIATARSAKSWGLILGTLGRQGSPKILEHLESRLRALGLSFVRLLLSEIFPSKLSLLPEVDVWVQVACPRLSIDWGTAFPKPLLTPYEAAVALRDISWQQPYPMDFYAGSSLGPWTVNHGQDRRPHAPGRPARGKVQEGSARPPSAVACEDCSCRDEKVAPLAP
# Chain of UniProt O15047 (O15047 whole entry): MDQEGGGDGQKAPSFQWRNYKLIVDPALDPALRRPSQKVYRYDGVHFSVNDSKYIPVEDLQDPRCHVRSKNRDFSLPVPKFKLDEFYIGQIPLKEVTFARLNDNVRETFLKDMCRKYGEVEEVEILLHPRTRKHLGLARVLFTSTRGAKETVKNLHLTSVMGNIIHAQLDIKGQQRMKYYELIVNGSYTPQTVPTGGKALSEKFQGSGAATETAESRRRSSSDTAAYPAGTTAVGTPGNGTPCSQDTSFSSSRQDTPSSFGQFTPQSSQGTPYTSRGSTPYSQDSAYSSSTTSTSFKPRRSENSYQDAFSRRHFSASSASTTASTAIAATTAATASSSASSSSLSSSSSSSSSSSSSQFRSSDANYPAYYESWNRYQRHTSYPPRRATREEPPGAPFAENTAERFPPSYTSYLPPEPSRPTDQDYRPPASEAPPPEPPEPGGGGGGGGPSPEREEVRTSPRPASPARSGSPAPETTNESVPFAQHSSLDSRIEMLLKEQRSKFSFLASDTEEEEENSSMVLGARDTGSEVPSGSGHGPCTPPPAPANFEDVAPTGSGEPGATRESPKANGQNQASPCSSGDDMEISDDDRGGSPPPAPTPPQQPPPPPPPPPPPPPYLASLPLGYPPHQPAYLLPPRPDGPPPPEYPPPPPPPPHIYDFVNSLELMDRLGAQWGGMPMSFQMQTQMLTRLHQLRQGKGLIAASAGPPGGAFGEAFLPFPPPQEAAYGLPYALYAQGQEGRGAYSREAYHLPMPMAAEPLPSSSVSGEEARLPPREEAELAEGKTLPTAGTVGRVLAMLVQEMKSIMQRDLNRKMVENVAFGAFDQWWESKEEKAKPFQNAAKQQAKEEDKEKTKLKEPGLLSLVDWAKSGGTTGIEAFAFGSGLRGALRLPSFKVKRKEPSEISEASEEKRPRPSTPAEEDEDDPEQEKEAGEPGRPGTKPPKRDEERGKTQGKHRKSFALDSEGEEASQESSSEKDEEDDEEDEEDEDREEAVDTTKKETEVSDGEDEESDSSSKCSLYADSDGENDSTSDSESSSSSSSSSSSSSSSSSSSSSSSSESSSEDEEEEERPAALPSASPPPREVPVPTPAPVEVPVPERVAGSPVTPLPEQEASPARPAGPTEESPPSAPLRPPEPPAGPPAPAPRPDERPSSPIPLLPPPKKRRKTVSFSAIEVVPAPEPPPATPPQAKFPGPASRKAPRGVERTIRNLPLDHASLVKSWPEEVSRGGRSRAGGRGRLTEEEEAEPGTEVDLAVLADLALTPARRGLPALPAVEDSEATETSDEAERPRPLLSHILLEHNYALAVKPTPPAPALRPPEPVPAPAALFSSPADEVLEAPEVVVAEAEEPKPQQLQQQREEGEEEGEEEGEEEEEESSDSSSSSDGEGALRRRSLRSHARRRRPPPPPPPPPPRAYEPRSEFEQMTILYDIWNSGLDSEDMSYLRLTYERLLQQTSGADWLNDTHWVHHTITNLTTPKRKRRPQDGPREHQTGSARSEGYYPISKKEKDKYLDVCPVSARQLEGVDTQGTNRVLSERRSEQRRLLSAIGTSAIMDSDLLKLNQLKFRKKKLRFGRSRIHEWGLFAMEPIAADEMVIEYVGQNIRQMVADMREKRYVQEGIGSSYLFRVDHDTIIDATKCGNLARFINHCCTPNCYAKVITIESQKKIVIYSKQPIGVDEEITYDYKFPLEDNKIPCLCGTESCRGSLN
# Chain of UniProt O43143 (O43143 whole entry): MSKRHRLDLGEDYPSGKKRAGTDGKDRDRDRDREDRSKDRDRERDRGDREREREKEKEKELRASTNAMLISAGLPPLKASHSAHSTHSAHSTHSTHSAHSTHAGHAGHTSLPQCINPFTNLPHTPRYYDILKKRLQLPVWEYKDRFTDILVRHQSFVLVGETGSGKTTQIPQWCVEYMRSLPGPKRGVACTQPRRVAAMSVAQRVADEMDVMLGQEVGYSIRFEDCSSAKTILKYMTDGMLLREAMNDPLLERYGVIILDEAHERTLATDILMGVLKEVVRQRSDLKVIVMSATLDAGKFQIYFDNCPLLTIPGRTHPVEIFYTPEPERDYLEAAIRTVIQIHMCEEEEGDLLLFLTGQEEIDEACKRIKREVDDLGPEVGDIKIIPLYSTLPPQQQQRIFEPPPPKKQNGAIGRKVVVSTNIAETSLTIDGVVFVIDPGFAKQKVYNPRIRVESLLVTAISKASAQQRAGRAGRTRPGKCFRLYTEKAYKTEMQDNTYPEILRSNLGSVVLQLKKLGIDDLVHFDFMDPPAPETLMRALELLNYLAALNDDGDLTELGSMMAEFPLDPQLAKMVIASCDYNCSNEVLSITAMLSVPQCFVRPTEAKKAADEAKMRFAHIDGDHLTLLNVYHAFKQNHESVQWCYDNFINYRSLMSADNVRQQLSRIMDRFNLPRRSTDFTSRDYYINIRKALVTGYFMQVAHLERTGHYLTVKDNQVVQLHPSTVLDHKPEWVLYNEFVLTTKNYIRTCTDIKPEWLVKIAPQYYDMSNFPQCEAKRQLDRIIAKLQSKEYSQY
# Chain of UniProt O95232 (O95232 whole entry, one chain of several): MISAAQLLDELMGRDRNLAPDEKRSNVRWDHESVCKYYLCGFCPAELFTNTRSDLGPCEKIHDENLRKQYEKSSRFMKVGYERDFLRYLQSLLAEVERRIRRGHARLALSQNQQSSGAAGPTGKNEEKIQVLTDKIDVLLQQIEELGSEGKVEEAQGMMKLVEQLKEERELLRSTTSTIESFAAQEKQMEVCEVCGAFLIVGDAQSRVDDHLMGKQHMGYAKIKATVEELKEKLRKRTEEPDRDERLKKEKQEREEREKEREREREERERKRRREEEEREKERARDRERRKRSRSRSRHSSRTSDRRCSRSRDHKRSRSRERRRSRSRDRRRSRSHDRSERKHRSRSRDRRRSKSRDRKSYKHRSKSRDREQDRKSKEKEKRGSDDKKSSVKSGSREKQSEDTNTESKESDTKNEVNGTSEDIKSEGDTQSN
# Chain of UniProt O43678 (O43678 whole entry): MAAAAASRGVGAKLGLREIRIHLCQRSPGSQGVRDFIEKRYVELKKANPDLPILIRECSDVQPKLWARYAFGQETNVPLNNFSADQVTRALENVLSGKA
# Chain of UniProt P43243 (P43243 whole entry, one chain of several): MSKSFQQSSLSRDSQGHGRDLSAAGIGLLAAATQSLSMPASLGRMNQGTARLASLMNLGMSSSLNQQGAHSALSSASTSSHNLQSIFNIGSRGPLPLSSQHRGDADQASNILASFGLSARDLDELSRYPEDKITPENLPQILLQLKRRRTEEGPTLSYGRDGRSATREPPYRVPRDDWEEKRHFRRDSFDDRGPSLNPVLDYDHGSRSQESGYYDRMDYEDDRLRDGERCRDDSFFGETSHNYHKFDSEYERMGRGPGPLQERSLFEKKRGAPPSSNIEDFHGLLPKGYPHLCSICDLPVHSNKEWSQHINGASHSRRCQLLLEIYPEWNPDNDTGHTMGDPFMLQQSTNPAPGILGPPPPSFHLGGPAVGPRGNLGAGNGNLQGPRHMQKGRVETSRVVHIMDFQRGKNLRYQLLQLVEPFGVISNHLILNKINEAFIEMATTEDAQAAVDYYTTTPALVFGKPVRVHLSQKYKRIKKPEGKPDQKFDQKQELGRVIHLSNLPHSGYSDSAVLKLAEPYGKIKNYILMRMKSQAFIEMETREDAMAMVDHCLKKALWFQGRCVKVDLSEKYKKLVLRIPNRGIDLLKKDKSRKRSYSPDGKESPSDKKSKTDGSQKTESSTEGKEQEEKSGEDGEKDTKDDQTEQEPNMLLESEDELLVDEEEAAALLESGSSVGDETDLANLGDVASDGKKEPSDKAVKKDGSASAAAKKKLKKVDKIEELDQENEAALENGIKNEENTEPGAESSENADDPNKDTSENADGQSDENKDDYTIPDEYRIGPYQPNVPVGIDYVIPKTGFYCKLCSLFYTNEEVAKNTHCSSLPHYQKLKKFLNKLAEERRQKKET
Target,NP40-soluble protein abundance (concentration: 1mM),NP40-soluble protein abundance (concentration: 2mM),NP40-soluble protein abundance (concentration: 4mM),NP40-soluble protein abundance (concentration: 6mM),NP40-soluble protein abundance (concentration: 8mM),NP40-soluble protein abundance (concentration: 10mM)
XYLB (UniProt O75191),1 ± 0.053,0.986 ± 0.062,0.984 ± 0.097,0.965 ± 0.069,0.99 ± 0.075,0.967 ± 0.053
H7C5U8|Q9P0M9 (UniProt Q9P0M9),1.12 ± 0.16,0.995 ± 0.22,0.923 ± 0.19,0.944 ± 0.29,0.902 ± 0.19,0.894 ± 0.24
UniProt O14524,0.824 ± 0.11,0.887 ± 0.1,0.841 ± 0.017,0.899 ± 0.066,0.872 ± 0.029,0.896 ± 0.036
B4E1G1|E5RGY0|Q9BUN8|Q9BUN8-2 (UniProt Q9BUN8),0.948 ± 0.084,0.979 ± 0.12,0.989 ± 0.083,0.975 ± 0.1,0.955 ± 0.021,1 ± 0.056
A0A0B4J220 (UniProt E9PRG8),1.02 ± 0.028,1.11 ± 0.066,1.27 ± 0.17,1.31 ± 0.091,1.42 ± 0.27,1.56 ± 0.23
H0YM92|J3KMZ9|P01130|P01130-5|H0YMD1|P01130-4 (UniProt P01130),0.962 ± 0.026,0.977 ± 0.016,0.981 ± 0.023,0.966 ± 0.029,0.9771 ± 0.0072,0.987 ± 0.016
B7ZC38|Q9NR46 (UniProt Q9NR46),0.993 ± 0.015,0.977 ± 0.029,0.98 ± 0.033,0.981 ± 0.021,0.988 ± 0.056,0.936 ± 0.039
G5E9V5|G5E9W7|P82650 (UniProt P82650),1.01 ± 0.046,0.938 ± 0.079,0.892 ± 0.083,0.907 ± 0.18,0.88 ± 0.11,0.867 ± 0.1
I3L1H5|Q9BZG8 (UniProt Q9BZG8),0.984 ± 0.17,1.03 ± 0.12,0.987 ± 0.16,0.898 ± 0.12,0.987 ± 0.16,0.917 ± 0.13
F5H527|Q76I76 (UniProt Q76I76),0.984 ± 0.012,1 ± 0.016,0.993 ± 0.03,0.997 ± 0.013,0.978 ± 0.037,0.995 ± 0.062
A2ABJ5|O75955|A0A140T9R1 (UniProt O75955),1.03 ± 0.047,0.948 ± 0.029,0.926 ± 0.012,0.925 ± 0.11,0.931 ± 0.071,0.916 ± 0.052
A0A0A0MSV9|A0A0G2JH37|A0A0G2JKZ1|A2AB90|O15533|O15533-2|O15533-3 (UniProt O15533),1.04 ± 0.066,1.02 ± 0.067,0.986 ± 0.028,0.968 ± 0.047,0.99 ± 0.085,0.984 ± 0.088
J3KPP4|O95232 (UniProt O95232),2.04 ± 0.11,2.06 ± 0.14,2.12 ± 0.1,2.32 ± 0.14,2.27 ± 0.13,2.32 ± 0.18
E9PJI1|Q92993-3|Q92993-4|Q92993|Q92993-2 (UniProt Q92993),1.06 ± 0.12,0.959 ± 0.11,1.13 ± 0.17,1.1 ± 0.19,1.06 ± 0.21,1.13 ± 0.1
DHX15 (UniProt O43143),1.25 ± 0.079,1.24 ± 0.071,1.24 ± 0.079,1.24 ± 0.1,1.33 ± 0.074,1.29 ± 0.044
B1AKN5|B1AKN7|B1AKN8|Q12857|Q12857-3|Q12857-4|B1AKN6|S4R3K4|Q12857-2 (UniProt Q12857),1.22 ± 0.072,1.08 ± 0.11,1.12 ± 0.081,1.21 ± 0.13,0.995 ± 0.072,1.13 ± 0.033
E9PL53|J3KND1 (UniProt Q96ER3),0.966 ± 0.034,0.9715 ± 0.0057,0.951 ± 0.013,0.997 ± 0.019,0.9485 ± 0.0047,0.925 ± 0.011
H0Y6E7|H3BT71|P38159|P38159-2 (UniProt P38159),1.13 ± 0.068,1.22 ± 0.042,1.34 ± 0.046,1.56 ± 0.087,1.62 ± 0.026,1.79 ± 0.064
NDUFA2 (UniProt O43678),0.882 ± 0.1,0.874 ± 0.16,0.924 ± 0.1,0.985 ± 0.21,0.876 ± 0.081,0.835 ± 0.13
H7C3Q6|Q8WV92|B8ZZL5 (UniProt Q8WV92),1.85 ± 0.55,1.9 ± 0.66,1.92 ± 0.67,1.9 ± 0.76,1.97 ± 0.67,1.94 ± 0.67
TMEM120B (UniProt A0PK00),0.948 ± 0.058,1.05 ± 0.042,1.04 ± 0.09,0.894 ± 0.12,1.15 ± 0.13,1.13 ± 0.14
B0QY89|Q9Y262 (UniProt Q9Y262),1.09 ± 0.093,1.25 ± 0.15,1.23 ± 0.075,1.35 ± 0.072,1.6 ± 0.1,1.7 ± 0.12
J3KPF0 (UniProt Q9Y4D8),1.08 ± 0.036,1.04 ± 0.068,1.05 ± 0.025,1.01 ± 0.1,1.02 ± 0.08,1 ± 0.044
K7EK70|Q49A26 (UniProt Q49A26),1.18 ± 0.095,1.25 ± 0.1,1.38 ± 0.1,1.45 ± 0.083,1.57 ± 0.16,1.76 ± 0.081
H0YLE6|Q9NWH9|H0YNF3 (UniProt Q9NWH9),0.961 ± 0.054,0.988 ± 0.027,0.993 ± 0.038,1.11 ± 0.059,1.08 ± 0.032,1.13 ± 0.033
A8MXP9|P43243|P43243-2 (UniProt P43243),1.02 ± 0.042,1.03 ± 0.038,1 ± 0.026,1.05 ± 0.039,1 ± 0.029,1.03 ± 0.015
C9JKQ2|O43676 (UniProt O43676),0.921 ± 0.053,0.903 ± 0.08,0.867 ± 0.032,0.908 ± 0.048,0.862 ± 0.04,0.868 ± 0.042

Target,NP40-soluble protein abundance (concentration: 1mM),NP40-soluble protein abundance (concentration: 2mM),NP40-soluble protein abundance (concentration: 4mM),NP40-soluble protein abundance (concentration: 6mM),NP40-soluble protein abundance (concentration: 8mM),NP40-soluble protein abundance (concentration: 10mM)
I3L0W4|Q96F10 (UniProt Q96F10),0.98 ± 0.13,0.932 ± 0.07,0.962 ± 0.073,0.963 ± 0.064,0.94 ± 0.025,0.944 ± 0.035
SETD1A (UniProt O15047),0.962 ± 0.038,0.97 ± 0.018,0.979 ± 0.022,0.997 ± 0.044,0.969 ± 0.049,0.997 ± 0.046
A0A087X176|Q6ZRP7 (UniProt Q6ZRP7),0.958 ± 0.057,0.983 ± 0.011,0.961 ± 0.028,0.99 ± 0.029,0.953 ± 0.026,0.96 ± 0.037
A0A0X1KG71 (UniProt Q8WX92),0.9808 ± 0.0083,0.989 ± 0.012,0.9482 ± 0.0081,0.959 ± 0.033,0.959 ± 0.022,0.956 ± 0.023
H7C5F5|Q9H2U1|Q9H2U1-2 (UniProt Q9H2U1),0.963 ± 0.068,0.979 ± 0.08,0.987 ± 0.073,1.01 ± 0.1,1.03 ± 0.088,1.02 ± 0.1
K7ENL9|Q96DM3 (UniProt Q96DM3),1.04 ± 0.097,0.984 ± 0.027,1.02 ± 0.029,1.02 ± 0.058,1.02 ± 0.061,0.985 ± 0.03
C9J381|P20839|P20839-2|P20839-3|P20839-4|P20839-5|P20839-6|P20839-7 (UniProt P20839),0.999 ± 0.049,0.9672 ± 0.0062,0.933 ± 0.018,0.695 ± 0.051,0.61 ± 0.018,0.581 ± 0.033
UniProt O15379|O15379-2,1 ± 0.019,0.9928 ± 0.0062,0.985 ± 0.04,0.994 ± 0.053,1.04 ± 0.044,1.03 ± 0.065
G3XAC1|Q9BXS9|Q9BXS9-3|Q9BXS9-7|A0A0C4DFT5|Q9BXS9-4|Q9BXS9-5 (UniProt Q9BXS9),0.909 ± 0.018,0.891 ± 0.037,0.918 ± 0.073,0.885 ± 0.022,0.867 ± 0.074,0.863 ± 0.071
C9JJN9|Q8N3P4|Q8N3P4-2|Q8N3P4-3 (UniProt Q8N3P4),1.01 ± 0.053,0.984 ± 0.04,0.994 ± 0.068,0.9606 ± 0.0047,0.955 ± 0.039,0.979 ± 0.023
UniProt A7KAX9|A7KAX9-2,0.937 ± 0.054,0.91 ± 0.046,0.908 ± 0.0074,0.907 ± 0.024,0.904 ± 0.04,0.941 ± 0.018
HMGN4 (UniProt O00479),0.97 ± 0.35,1.27 ± 0.44,1.22 ± 0.47,1.67 ± 0.86,1.63 ± 0.72,2.97 ± 2.3
H3BTR4|Q96BT3 (UniProt Q96BT3),1.32 ± 0.023,1.41 ± 0.13,1.52 ± 0.21,1.72 ± 0.23,1.68 ± 0.17,1.87 ± 0.17
K7ELH7|K7ENE2|Q8IVV7 (UniProt Q8IVV7),1.04 ± 0.13,0.979 ± 0.11,1 ± 0.032,0.867 ± 0.075,0.931 ± 0.094,0.92918 ± 9.2e-06
ZNHIT1 (UniProt O43257),1.12 ± 0.047,1.16 ± 0.012,1.27 ± 0.042,1.3 ± 0.037,1.16 ± 0.037,1.19 ± 0.073
E9PJA7|Q9NYF8|Q9NYF8-2|Q9NYF8-3 (UniProt Q9NYF8),1.31 ± 0.092,1.41 ± 0.056,1.54 ± 0.086,1.7 ± 0.11,1.65 ± 0.07,1.7 ± 0.06
J3KP06|Q8WWI1|Q8WWI1-2|Q8WWI1-3|Q8WWI1-4 (UniProt Q8WWI1),1.31 ± 0.026,1.41 ± 0.07,1.57 ± 0.067,1.65 ± 0.07,1.77 ± 0.057,1.96 ± 0.042
E5RG17|Q6P1N9 (UniProt Q6P1N9),0.989 ± 0.02,0.974 ± 0.013,0.965 ± 0.02,0.963 ± 0.052,0.937 ± 0.019,0.968 ± 0.019
A0A0G2JPP5|Q14160|Q14160-3|A0A0G2JNZ2 (UniProt Q14160),0.973 ± 0.016,0.96 ± 0.02,0.9694 ± 0.0075,0.98 ± 0.023,0.93 ± 0.021,0.941 ± 0.031
J3KTL2|Q07955 (UniProt Q07955),1.41 ± 0.16,1.53 ± 0.14,1.7 ± 0.11,1.93 ± 0.19,1.89 ± 0.097,1.98 ± 0.093
C9J0K6|P30626|P30626-2|P30626-3 (UniProt P30626),0.887 ± 0.066,0.921 ± 0.078,0.892 ± 0.039,0.911 ± 0.072,0.896 ± 0.011,0.811 ± 0.12
A0A0A0MRR7|P09234 (UniProt P09234),1.34 ± 0.087,1.39 ± 0.078,1.56 ± 0.062,1.87 ± 0.2,1.83 ± 0.041,1.84 ± 0.1
B4DZG1|Q9Y483-3|Q9Y483 (UniProt Q9Y483),1.19 ± 0.023,1.25 ± 0.027,1.36 ± 0.057,1.41 ± 0.082,1.5 ± 0.032,1.56 ± 0.049
E9PB61|Q86V81 (UniProt Q86V81),1.04 ± 0.094,1.09 ± 0.07,1.22 ± 0.13,1.44 ± 0.15,1.53 ± 0.13,1.66 ± 0.24
A0A0A0MT22|M9MML4|P08575|P08575-2|X6R433 (UniProt P08575),0.946 ± 0.026,0.9679 ± 0.0084,0.9321 ± 0.0056,0.967 ± 0.014,0.918 ± 0.018,0.943 ± 0.036
J3KQ34|Q9H9Q2 (UniProt Q9H9Q2),0.89 ± 0.097,0.87 ± 0.04,0.855 ± 0.072,0.873 ± 0.093,0.878 ± 0.032,0.77 ± 0.1
PDLIM1 (UniProt O00151),0.963 ± 0.054,0.958 ± 0.031,0.944 ± 0.041,0.971 ± 0.016,0.939 ± 0.035,0.919 ± 0.036

# From the supplement of paper PMC6411743
